Experimental data reported in PMC5700166.

What was measured:
Test in all cases: protein-binding microarray (PBM); PBM: ~300 nM protein, 6 mM HEPES pH 7.8, 80 mM KCl, 0.5 mM EDTA, 0.5 mM EGTA, 6% glycerol, 35 ng/ul poly-dIdC, 1% milk, 1 h, room temperature; Ap Aiptasia and Nv Nematostella (sea anemones) / Co Capsaspora / Aq Amphimedon (sponge) / Dm Drosophila / Hu human; RHD is the Rel homology domain; high values mean tight binding
Conditions in all cases: dsDNA, one strand shown
[1] = target: T1, GST-Ap-NF-kB RHD (Exaiptasia pallida (Aiptasia), UniProt A0A913YAJ5 2-422)
T1 sequence: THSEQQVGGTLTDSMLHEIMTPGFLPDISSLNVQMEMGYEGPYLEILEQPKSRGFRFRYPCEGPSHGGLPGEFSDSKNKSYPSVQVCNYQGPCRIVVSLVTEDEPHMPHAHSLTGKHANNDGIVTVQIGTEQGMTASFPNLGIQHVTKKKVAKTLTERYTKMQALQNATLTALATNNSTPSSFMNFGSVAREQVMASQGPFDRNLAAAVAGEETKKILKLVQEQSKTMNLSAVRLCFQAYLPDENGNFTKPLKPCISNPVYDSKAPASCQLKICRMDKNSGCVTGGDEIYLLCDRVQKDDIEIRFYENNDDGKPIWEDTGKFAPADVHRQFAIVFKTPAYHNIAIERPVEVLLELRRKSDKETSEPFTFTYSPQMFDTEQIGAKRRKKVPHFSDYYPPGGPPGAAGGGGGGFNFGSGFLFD

[2] = target: T2, GST-Nv-NF-kB (Cys allele) (Nematostella vectensis, UniProt E5G601 2-411)
T2 sequence: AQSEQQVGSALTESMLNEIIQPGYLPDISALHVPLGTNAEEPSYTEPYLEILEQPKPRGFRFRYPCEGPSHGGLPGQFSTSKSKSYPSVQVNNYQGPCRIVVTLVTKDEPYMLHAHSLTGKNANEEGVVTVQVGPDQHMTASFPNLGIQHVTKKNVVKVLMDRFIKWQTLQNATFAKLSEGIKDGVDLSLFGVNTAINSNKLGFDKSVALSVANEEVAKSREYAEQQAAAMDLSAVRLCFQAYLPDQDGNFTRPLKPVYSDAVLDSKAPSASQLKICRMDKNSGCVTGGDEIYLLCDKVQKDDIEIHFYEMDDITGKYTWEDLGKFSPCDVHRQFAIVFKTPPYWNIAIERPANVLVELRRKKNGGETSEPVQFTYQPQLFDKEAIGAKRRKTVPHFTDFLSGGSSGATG

[3] = target: T3, GST-Co-NF-kB (Capsaspora owczarzaki, UniProt F1ARL5 200-546)
T3 sequence: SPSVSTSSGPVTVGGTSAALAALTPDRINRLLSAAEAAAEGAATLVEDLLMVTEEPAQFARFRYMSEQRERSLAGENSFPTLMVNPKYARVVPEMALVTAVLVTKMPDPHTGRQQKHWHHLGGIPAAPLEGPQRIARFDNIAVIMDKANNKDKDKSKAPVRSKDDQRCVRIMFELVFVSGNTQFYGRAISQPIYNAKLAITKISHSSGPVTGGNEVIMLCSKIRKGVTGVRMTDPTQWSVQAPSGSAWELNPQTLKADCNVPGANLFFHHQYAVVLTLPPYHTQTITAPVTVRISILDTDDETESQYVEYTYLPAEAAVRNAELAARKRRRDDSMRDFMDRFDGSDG

[4] = target: T4, GST-Dm-Relish (Drosophila melanogaster, UniProt Q94527 99-473)
T4 sequence: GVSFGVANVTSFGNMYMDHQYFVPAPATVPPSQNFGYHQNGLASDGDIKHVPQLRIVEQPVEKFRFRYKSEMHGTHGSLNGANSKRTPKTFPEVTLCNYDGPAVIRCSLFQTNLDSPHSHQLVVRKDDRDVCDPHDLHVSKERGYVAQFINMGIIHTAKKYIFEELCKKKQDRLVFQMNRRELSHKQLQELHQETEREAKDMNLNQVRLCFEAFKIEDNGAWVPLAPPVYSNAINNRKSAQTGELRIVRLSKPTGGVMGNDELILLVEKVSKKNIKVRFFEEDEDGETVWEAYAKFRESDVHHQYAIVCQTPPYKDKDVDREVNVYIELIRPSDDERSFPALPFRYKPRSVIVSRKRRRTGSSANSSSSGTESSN

[5] = target: T5, GST-Aq-NF-kB (Amphimedon queenslandica, UniProt A9Y5G7 2-389)
T5 sequence: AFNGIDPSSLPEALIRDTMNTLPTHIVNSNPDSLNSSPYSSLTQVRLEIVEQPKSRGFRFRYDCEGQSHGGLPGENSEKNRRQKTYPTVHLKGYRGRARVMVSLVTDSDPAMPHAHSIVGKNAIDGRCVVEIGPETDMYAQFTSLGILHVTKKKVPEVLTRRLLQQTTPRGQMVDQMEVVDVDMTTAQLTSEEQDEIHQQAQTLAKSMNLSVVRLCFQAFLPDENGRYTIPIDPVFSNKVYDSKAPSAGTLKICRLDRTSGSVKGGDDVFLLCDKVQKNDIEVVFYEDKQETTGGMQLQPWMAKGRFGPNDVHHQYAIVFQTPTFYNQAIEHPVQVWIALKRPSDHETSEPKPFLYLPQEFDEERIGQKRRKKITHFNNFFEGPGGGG

Sequence | binding signal [1] | binding signal [2] | binding signal [3] | binding signal [4] | binding signal [5]
CCGATTAACATCACGGGTTTCCCTGATGTTAATCGGGTCTTGATTCGCTTGACGCTGCTG | 3.92 z-score | 4.58 z-score | 4.46 z-score | 7.38 z-score | 5.5 z-score
CCGATTAACATCAACATCCCCCCTGATGTTAATCGGGTCTTGATTCGCTTGACGCTGCTG | 5.64 z-score | 5.25 z-score | 5.48 z-score | 5.72 z-score | 5.23 z-score
CCGATTAACATCAATTGCCCCCCTGATGTTAATCGGGTCTTGATTCGCTTGACGCTGCTG | 4.5 z-score | 2.81 z-score | 5.24 z-score | 3.87 z-score | 4.63 z-score
CCGATTAACATCAGGGGGGGCACTGATGTTAATCGGGTCTTGATTCGCTTGACGCTGCTG | 4.77 z-score | 3.1 z-score | 4.2 z-score | 4.97 z-score | 4.76 z-score
CCGATTAACATCAAGGGATTTCCTGATGTTAATCGGGTCTTGATTCGCTTGACGCTGCTG | 5.46 z-score | 5.12 z-score | 1.32 z-score | 7.74 z-score | 6.44 z-score
CCGATTAACATCAAGGGATCCCCTGATGTTAATCGGGTCTTGATTCGCTTGACGCTGCTG | 8.25 z-score | 5.8 z-score | 4.18 z-score | 9.18 z-score | 6.19 z-score
CCGATTAACATCAGGATCTCCCCTGATGTTAATCGGGTCTTGATTCGCTTGACGCTGCTG | 7.91 z-score | 5.49 z-score | 4.26 z-score | 5.64 z-score | 6.38 z-score
CCGATTAACATCAAATGGGAATTTGATGTTAATCGGGTCTTGATTCGCTTGACGCTGCTG | 1.19 z-score | 4.5 z-score | 1.12 z-score | 4.52 z-score | 2.35 z-score
CCGATTAACATCAAGCGTTCCCCTGATGTTAATCGGGTCTTGATTCGCTTGACGCTGCTG | 5.35 z-score | 5.36 z-score | 4.53 z-score | 3.82 z-score | 4.01 z-score
CCGATTAACATCAGGGGTGGGAATGATGTTAATCGGGTCTTGATTCGCTTGACGCTGCTG | 2.31 z-score | 2.09 z-score | 3.75 z-score | 2.17 z-score | 2.94 z-score
CCGATTAACATCAAAAGACCCCCTGATGTTAATCGGGTCTTGATTCGCTTGACGCTGCTG | 6.38 z-score | 5.12 z-score | 3.12 z-score | 8.16 z-score | 6.25 z-score
CCGATTAACATCAAAAACTCCCATGATGTTAATCGGGTCTTGATTCGCTTGACGCTGCTG | 4.22 z-score | 5.15 z-score | 2.58 z-score | 5.66 z-score | 5.3 z-score
CCGATTAACATCAAGGGGAGTCCTGATGTTAATCGGGTCTTGATTCGCTTGACGCTGCTG | 6.71 z-score | 4.83 z-score | 2.5 z-score | 8.01 z-score | 5.29 z-score
CCGATTAACATCAAAAATCCCGATGATGTTAATCGGGTCTTGATTCGCTTGACGCTGCTG | 3.79 z-score | 3.94 z-score | 1.91 z-score | 6.2 z-score | 4.05 z-score
